Test results published in PubChem BioAssay (NCATS).
Records with an inconclusive call do not appear. Where a call stands in place of a potency, no number is given. The source made the active and inactive calls. Calls come from the whole dose curve; as a rule, active = well fitted cell-killing curve with a large enough effect; inconclusive = small, poorly fitted or top-dose-only effect, or effect the other way; inactive = no such curve, though single readings can be large or run the other way.

assay: Quantitative High-Throughput drug screen in 47 multiple myeloma cell lines against the NCATS MIPE library collection: OPM2_DSMZ cell viability assay (AID 1919872); settings: OPM2 myeloma viability, CellTiter-Glo ATP luminescence, 48 h; series mostly up to 45.8 µM; note: nearly all actives have a fitted effect of over 30% in size
From the text: PI: Beverly A. Mock Ph.D.
Laboratory of Cancer Biology and Genetics,
Center for Cancer Research, National Cancer Institute,
National Institute of Health, Bethesda, Maryland
Drug resistance and disease progression are common in multiple myeloma (MM) patients, underscoring the need for new therapeutic combinations. […] We hypothesized that effective combinations would reduce MYC expression and enhance p16 activity. […] These preclinical data identify potentially useful drug combinations for evaluation in drug-resistant MM and reveal potential mechanisms of combined drug sensitivity.
Described herein is the primary MIPE qHTS used to cherrypick compounds. Validated compounds were then further tested for potential synergistic activiy.
[1] Peat TJ, Gaikwad SM, Dubois W, Gyabaah-Kessie N, Zhang S, Gorjifard S, Phyo Z, Andres M, Hughitt VK, Simpson RM, Miller MA, Girvin AT, Taylor A, Williams D, D'Antonio N, Zhang Y, Rajagopalan A, Flietner E, Wilson K, Zhang X, Shinn P, Klumpp-Thomas C, McKnight C, Itkin Z, Chen L, Kazandijian D, Zhang J, Michalowski AM, Simmons JK, Keats J, Thomas CJ, Mock BA. Drug combinations identified by high-throughput screening promote cell cycle transition and upregulate Smad pathways in myeloma. Cancer Lett. 2023 Aug 1;568:216284. doi: 10.1016/j.canlet.2023.216284. Epub 2023 Jun 24. PMID: 37356470; PMCID: PMC10408729.
SEQUENCE No. (e.g., 1, 2, 3, etc.); […] (e.g., Cells, Incubation, Reagent, etc.); VALUE and DESCRIPTION.
1; Cells; 5 uL; white, solid bottom 1536-well Greiner assay plate.
2; Compounds; 23 nL; Kalypsis pin tool (Wako USA) equipped with a 1536-well pin head to transfer to the assay plates.
3; Incubation; 48 hours; 37C incubation.
4; Reagent;5uL; CellTiter Glo (Promega).
5; Detector; 425V; Luminescence; Viewlux PerkinElmer.
NOTES (numbers refer to Sequence numbers above)
1. The cell-based screening methods employed in this study were like those previously published. Briefly, the corresponding myeloma cell lines were screened in 1,536-well plates with 500 cells, 5-uL per well for inhibition of cell viability (assessed by measuring ATP levels with CellTiterGlo).
2. NCATS MIPE 4.0 library of approved and investigational drugs were added using the Kalypsis pin tool. Wells treated with DMSO only for 100% viability and media only wells for 0% viability were used as controls.
3. The assay plates were covered and incubated for 48 hours in a 37C, 5% CO2 incubator with controlled humidity.
4. After 48 hours, CellTilter-GloTM luminescent substrate mix (Promega) reagent was added to the assay plate and plates we incubated for 5 min at room temperature.
5. Signal was measured as median relative luminescence units on a ViewLux (PerkinElmer) multiplate reader.
[1] Heske CM, Davis MI, Baumgart JT, Wilson K, Gormally MV, Chen L, Zhang X, Ceribelli M, Duveau DY, Guha R, Ferrer M, Arnaldez FI, Ji J, Tran HL, Zhang Y, Mendoza A, Helman LJ, Thomas CJ. Matrix Screen Identifies Synergistic Combination of PARP Inhibitors and Nicotinamide Phosphoribosyltransferase (NAMPT) Inhibitors in Ewing Sarcoma. Clin Cancer Res. 2017 Dec 1;23(23):7301-7311. doi: 10.1158/1078-0432.CCR-17-1121. Epub 2017 Sep 12. PMID: 28899971; PMCID: PMC6636827.
Potency is the fitted concentration of half-maximal effect.

Row | Structure (SMILES) | Potency
1 | CC1=C2C[C@@H]3[C@@H](CC=C4C[C@@H](O)CC[C@@]43C)[C@@H]2CC[C@]12O[C@H]1C[C@H](C)CN[C@H]1[C@H]2C | inactive
2 | CN(C)[C@@H]1C(=O)C(C(N)=O)=C(O)[C@@]2(O)C(=O)C3=C(O)c4c(O)cccc4[C@@](C)(O)[C@H]3C[C@@H]12 | 16.6 µM (active)
3 | C#CCN(C)[C@H](C)Cc1ccccc1 | inactive
4 | C[C@@H]1[C@@H](C(=O)C[C@H]2O[C@@H]3O[C@]4(C)CC[C@@H]5[C@H](C)CC[C@@H]([C@H]2C)[C@@]35OO4)O[C@@H]2O[C@]3(C)CC[C@H]4[C@H](C)CC[C@@H]1[C@@]24OO3 | 0.372 µM (active)
5 | COC[C@H]1OC(=O)c2coc3c2[C@@]1(C)C1=C(C3=O)C2CCC(=O)[C@@]2(C)C[C@H]1OC(C)=O (some centres not stated) | 10.5 µM (active)
6 | CN(C)CCc1ccc(O)cc1 | inactive
7 | O=C(O)C(=O)c1cn(Cc2ccccc2)c2ccc(-c3ccc(OC(F)(F)F)cc3)cc12 | inactive
8 | C=C(C)[C@H]1Cc2c(ccc3c2O[C@@H]2COc4cc(OC)c(OC)cc4[C@@H]2C3=O)O1 | 4.69 µM (active)
9 | O=c1[nH]c2ccccc2n1CCCN1CCC(n2c(=O)[nH]c3cc(Cl)ccc32)CC1 | inactive
10 | COc1ccc(C(=O)c2c(C)n(CCN3CCOCC3)c3ccccc23)cc1 | inactive
11 | Cc1cccc(C)c1NC(=O)CN1CCCC1=O | inactive
12 | Fc1ccc(C(OCCN2CCN(CCCc3ccccc3)CC2)c2ccc(F)cc2)cc1 | 23.5 µM (active)
13 | COc1ccc2c(c1OC)CN1CCc3cc4c(cc3C1C2)OCO4 (configuration not stated) | inactive
14 | NCC1(CC(=O)O)CCCCC1 | inactive
15 | CCCC(C)(COC(N)=O)COC(=O)NC(C)C (configuration not stated) | inactive
16 | CNC(=O)c1ccc(N2C(=S)N(c3ccc(C#N)c(C(F)(F)F)c3)C(=O)C23CCC3)cc1F | inactive
17 | CN1CCN(C(=O)O[C@H]2c3nccnc3C(=O)N2c2ccc(Cl)cn2)CC1 | inactive
18 | COC1(CS(=O)c2ccccc2)CCN(CCc2c[nH]c3ccc(F)cc23)CC1 (configuration not stated) | inactive
19 | CN(C)CCN(C)CCc1ccc(Cl)c(Cl)c1 | inactive
20 | CNCC(O)c1ccc(O)cc1 (configuration not stated) | inactive
21 | COC[C@@H](NC(C)=O)C(=O)NCc1ccccc1 | inactive
22 | CC(C)CC(N(C)C)C1(c2ccc(Cl)cc2)CCC1 (configuration not stated) | inactive
23 | COc1ccc(C(CN(C)C)C2(O)CCCCC2)cc1 (configuration not stated) | inactive
24 | Cc1cc(SCc2sc(-c3ccc(C(F)(F)F)c(F)c3)nc2C)ccc1OCC(=O)O | inactive
25 | N[C@@H](Cc1ccc(N(CCCl)CCCl)cc1)C(=O)O | 18.7 µM (active)
26 | O=P1(NCCCl)OCCCN1CCCl (configuration not stated) | inactive
27 | O=C1CC[C@@]2(O)[C@H]3Cc4ccc(O)c5c4[C@@]2(CCN3CC2CC2)[C@H]1O5 | inactive
